Compounds without any hit were thinned out: in the full panel of roughly 79,000, 15% have a hit. Values without a mark were called inactive. The source made the active and inactive calls. Rule as the data show it: active = growth inhibition above about 70%; inactive = the rest.

The values below come from PubChem BioAssay (NCI).

Assay [1] can be described thus: NCI Yeast Anticancer Drug Screen. Data for the rad50 strain (AID 155).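 Also: 0% = growth of vehicle-only cultures of the same strain.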 The following applies: S. cerevisiae rad50 strain growth inhibition; at 50.0 µM; active compounds read high. In outline:
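Yeast carrying a defined DNA repair defect were exposed to test compounds, and growth was compared with vehicle-treated controls to give percent inhibition.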

Assay [2] in a line: NCI Yeast Anticancer Drug Screen. Data for the mec2-1 strain (AID 157). Conditions: S. cerevisiae mec2-1 strain, at 50.0 µM, active compounds read high. The method, boiled down:
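Compounds were applied to mec2-1 yeast cells. Their growth was then compared with that of vehicle-treated cultures to give growth inhibition.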

Assay [3] can be described thus: NCI Yeast Anticancer Drug Screen. Data for the sgs1 mgt1 strain (AID 161).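 Also: 0% = growth of cultures given vehicle only.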 Conditions: S. cerevisiae sgs1 mgt1 strain, at 50.0 µM, active compounds read high. In outline:
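Percent growth inhibition was derived by comparing compound-exposed mutant yeast with vehicle-exposed cultures. The strain carries alterations in DNA damage repair.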

The nature of assay [4]: NCI Yeast Anticancer Drug Screen. Data for the cln2 rad14 strain (AID 165).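 Also: 0% = growth equal to vehicle treated cultures.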 Conditions: S. cerevisiae cln2 rad14 strain, at 50.0 µM, active compounds read high. The method, boiled down: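 Strain: cln2 rad14 yeast, altered in cell cycle control and DNA damage repair. Read-out: growth inhibition vs vehicle.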
Assay [5] in a line: NCI Yeast Anticancer Drug Screen. Data for the bub3 strain (AID 167). Conditions: S. cerevisiae bub3 mutant strain, at 50.0 µM, active compounds read high. In outline:
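Compounds were applied to a genetically altered yeast strain carrying a cell-cycle control defect. Growth inhibition was scored against vehicle-treated controls.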

The nature of assay [6]: NCI Yeast Anticancer Drug Screen. Data for the mlh1 rad18 strain (AID 175). The following applies: S. cerevisiae mlh1 rad18 strain growth inhibition; at 50.0 µM; active compounds read high. In outline:
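A repair-deficient yeast strain is exposed to test compound, and growth is scored relative to vehicle-treated controls.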

As for `C1OC1CO[C@H]1CO[C@H]2[C@@H]1OC[C@@H]2OCC1CO1` (stereo not given in full), the growth inhibition was -9.35% in assay [1]; -2.4% in assay [2]; 8.05% in assay [3]; -30.5% in assay [4]; 18.1% in assay [5]; 2.25% in assay [6].
Consider `O=C(NO)C(=O)NO`, for which the growth inhibition was -0.65% in assay [1]; -2.95% in assay [2]; -1.9% in assay [3]; -19.4% in assay [4]; -20% in assay [5]; -16.8% in assay [6].
For the compound `CNc1nc(Cl)nc2c1nc(SC)n2-c1ccccc1`, the growth inhibition in assay [1] was 7.15%; in assay [2], -17.8%; in assay [3], 4.2%; in assay [4] it was -13.2%; in assay [5] it was 18.2%; in assay [6] it was 17.4%.
Take `CC1=C(CCC(C)CO)OC2CC3C4CCC5CC(O)CCC5(C)C4CCC3(C)C12` (stereo not given): the growth inhibition in assay [1] was -4.5%; in assay [2] it was -22.6%; in assay [3], -24.7%; in assay [4], -1.9%; in assay [5], -21.1%; in assay [6], -16.4%.
With `c1ccc2c3[n+](ccc2c1)CCC[n+]1ccc2ccccc2c1-3`, the growth inhibition in assay [1] was 75.1% (active); in assay [2], 38%; in assay [3], 85% (active); in assay [4], 60%; in assay [5], 18.3%; in assay [6], 79% (active).
In the case of `CC(CCC(=O)O)C1CCC2C3CCC4CCCCC4(C)C3CCC12C` (stereo not given), the growth inhibition was 8.4% in assay [1]; 41.9% in assay [2]; 43.3% in assay [3]; 17.3% in assay [4]; 51.2% in assay [5]; 49.5% in assay [6].
Take `C/C(Cc1cccc2ccccc12)=N/NC(N)=O`: the growth inhibition is 2.35% in assay [1]; -27.8% in assay [2]; -19.1% in assay [3]; -8% in assay [4]; -12.1% in assay [5]; -8.45% in assay [6].
Turning to `Cc1cc(N(CCC#N)CCC#N)ccc1/C=C\C(=O)Nc1ccccc1`, the growth inhibition was 19.3% in assay [1]; 16.3% in assay [2]; -10.8% in assay [3]; 10.2% in assay [4]; 36.7% in assay [5]; 4.55% in assay [6].
Regarding `CN(C)c1ccc(N2C(=S)SC(=Nc3ccccc3)C2=Nc2ccccc2)cc1`, the growth inhibition was -6% in assay [1]; -13.6% in assay [2]; -10.8% in assay [3]; 7.05% in assay [4]; -1.5% in assay [5]; 3.45% in assay [6].
Regarding `COc1ccc(OC)c2cc3c(cc12)C(=O)c1ccccc1C3=O`, the growth inhibition in assay [1] was 10.6%; in assay [2] it was 70.2% (active); in assay [3], 25.2%; in assay [4] it was 90.7% (active); in assay [5] it was 94.6% (active); in assay [6] it was 46.9%.
Consider `C=C1C(=O)N2CCc3c([nH]c4ccccc34)[C@H]2C[C@@H]1CO`, for which the growth inhibition in assay [1] is 5.4%; in assay [2] it was 2.4%; in assay [3], 4.2%; in assay [4] it was 5%; in assay [5], 7.05%; in assay [6], 10.8%.
Regarding `CS(=O)(=O)Nc1ccc(C(=O)CCN2CCCCCC2)cc1`, the growth inhibition in assay [1] was -4.35%; in assay [2], 8.9%; in assay [3], -28.9%; in assay [4] it was -6.6%; in assay [5], -27.5%; in assay [6], -23.1%.
For the compound `O=C(OCc1ccccc1)N(CCCCN(CCCNC(=O)C(F)(F)F)C(=O)OCc1ccccc1)CCCNC(=O)C(F)(F)F`, the growth inhibition in assay [1] was -14.8%; in assay [2], -9.7%; in assay [3], 21.4%; in assay [4] it was 20.4%; in assay [5], 21.8%; in assay [6], -33.8%.
In the case of `OCC1=C(CO)CC=CC1`, the growth inhibition was -21% in assay [1]; 10% in assay [2]; 2.2% in assay [3]; 1.5% in assay [4]; -3.05% in assay [5]; 28.6% in assay [6].
Turning to `CO/C(=N\N=C\c1cc(OC)ccc1OC)c1ccncc1`, the growth inhibition was 0.6% in assay [1]; -13.2% in assay [2]; -23.6% in assay [3]; 10.7% in assay [4]; -38.8% in assay [5]; -11.2% in assay [6].
For `Nc1nc(-c2cc(Br)ccc2N=NN2CCOCC2)nc2ccc(Br)cc12`, the growth inhibition in assay [1] was 98.8% (active); in assay [2], 99.1% (active); in assay [3] it was 99.3% (active); in assay [4], 98.8% (active); in assay [5], 99% (active); in assay [6], 99% (active).
`CNc1ccc(/C=C/c2ccnc3ccccc23)cc1`: the growth inhibition is 31.2% in assay [1]; 46.2% in assay [2]; 68.3% in assay [3]; 27.6% in assay [4]; 42.1% in assay [5]; 49.8% in assay [6].
As for `CCOC(=O)c1c[nH]c(=S)[nH]c1=O`, the growth inhibition in assay [1] was 9.25%; in assay [2] it was -8.4%; in assay [3], 18.7%; in assay [4], -15.1%; in assay [5], -1.2%; in assay [6], -10.8%.
Turning to `S=C(Nc1c2c(nc3ccccc13)CCCC2)Nc1c2c(nc3ccccc13)CCCC2`, the growth inhibition in assay [1] was -14.9%; in assay [2], 9.55%; in assay [3], -0.3%; in assay [4] it was 9.8%; in assay [5] it was -17.9%; in assay [6], 12%.
For `COc1cc(/C=N/NC(N)=S)cc(OC)c1`, the growth inhibition in assay [1] is -4.1%; in assay [2], -11.2%; in assay [3], -15.1%; in assay [4] it was -35.9%; in assay [5], -17.6%; in assay [6], -11.8%.
